# Data as given in the supplement of paper PMC6411743.
# ± gives the standard deviation of the averaged measurements. Targets with the largest changes are over-represented here; the source holds about 6,200 in all.
# Compound: Nc1ncnc2c1ncn2[C@@H]1O[C@H](COP(=O)(O)OP(=O)(O)NP(=O)(O)O)[C@@H](O)[C@H]1O [adenylyl imidodiphosphate]
# Test: NP40-soluble protein abundance relative to vehicle (solubility fold change) (ratio); higher = more soluble protein in presence of AMP-PNP
# Summary of the method: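 Across three independent experiments, values are fold changes against the detergent-processed vehicle for each replicate, based on vsn-normalised intensities. The samples were Jurkat crude lysate treated with eight concentrations (0.1 to 10 mM) for 10 min at room temperature and then 3 min at 37 °C. Lysate was solubilised with 0.8% NP40 and benzonase, ultracentrifuged, and the supernatant analysed by TMT-labelled LC-MS/MS.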
# UniProt P52888, sequence (P52888 whole entry): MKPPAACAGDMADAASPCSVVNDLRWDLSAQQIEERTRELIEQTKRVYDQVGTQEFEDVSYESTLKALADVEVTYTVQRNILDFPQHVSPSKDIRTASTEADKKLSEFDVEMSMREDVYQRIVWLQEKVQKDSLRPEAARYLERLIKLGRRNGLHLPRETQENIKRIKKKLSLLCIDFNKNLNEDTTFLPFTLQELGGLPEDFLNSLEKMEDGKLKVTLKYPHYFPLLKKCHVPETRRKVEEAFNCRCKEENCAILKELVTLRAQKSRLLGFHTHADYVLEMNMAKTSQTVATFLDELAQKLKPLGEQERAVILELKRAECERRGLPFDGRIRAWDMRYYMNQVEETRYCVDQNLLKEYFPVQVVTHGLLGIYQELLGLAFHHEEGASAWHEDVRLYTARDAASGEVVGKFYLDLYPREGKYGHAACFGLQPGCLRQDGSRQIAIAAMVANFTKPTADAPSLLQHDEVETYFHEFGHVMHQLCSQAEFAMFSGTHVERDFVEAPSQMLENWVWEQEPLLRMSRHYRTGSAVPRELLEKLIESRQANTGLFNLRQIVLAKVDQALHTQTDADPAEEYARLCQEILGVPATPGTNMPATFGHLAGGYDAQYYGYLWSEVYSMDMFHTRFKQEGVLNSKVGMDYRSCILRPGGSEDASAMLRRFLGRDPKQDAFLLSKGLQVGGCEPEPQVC
# UniProt P16401, sequence (P16401 whole entry): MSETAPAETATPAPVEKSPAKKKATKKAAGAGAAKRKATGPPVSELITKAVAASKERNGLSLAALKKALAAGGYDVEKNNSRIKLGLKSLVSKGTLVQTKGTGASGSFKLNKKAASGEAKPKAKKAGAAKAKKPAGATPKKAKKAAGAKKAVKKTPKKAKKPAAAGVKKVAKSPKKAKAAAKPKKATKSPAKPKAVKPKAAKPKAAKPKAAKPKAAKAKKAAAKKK
# UniProt P40818, sequence (P40818 whole entry): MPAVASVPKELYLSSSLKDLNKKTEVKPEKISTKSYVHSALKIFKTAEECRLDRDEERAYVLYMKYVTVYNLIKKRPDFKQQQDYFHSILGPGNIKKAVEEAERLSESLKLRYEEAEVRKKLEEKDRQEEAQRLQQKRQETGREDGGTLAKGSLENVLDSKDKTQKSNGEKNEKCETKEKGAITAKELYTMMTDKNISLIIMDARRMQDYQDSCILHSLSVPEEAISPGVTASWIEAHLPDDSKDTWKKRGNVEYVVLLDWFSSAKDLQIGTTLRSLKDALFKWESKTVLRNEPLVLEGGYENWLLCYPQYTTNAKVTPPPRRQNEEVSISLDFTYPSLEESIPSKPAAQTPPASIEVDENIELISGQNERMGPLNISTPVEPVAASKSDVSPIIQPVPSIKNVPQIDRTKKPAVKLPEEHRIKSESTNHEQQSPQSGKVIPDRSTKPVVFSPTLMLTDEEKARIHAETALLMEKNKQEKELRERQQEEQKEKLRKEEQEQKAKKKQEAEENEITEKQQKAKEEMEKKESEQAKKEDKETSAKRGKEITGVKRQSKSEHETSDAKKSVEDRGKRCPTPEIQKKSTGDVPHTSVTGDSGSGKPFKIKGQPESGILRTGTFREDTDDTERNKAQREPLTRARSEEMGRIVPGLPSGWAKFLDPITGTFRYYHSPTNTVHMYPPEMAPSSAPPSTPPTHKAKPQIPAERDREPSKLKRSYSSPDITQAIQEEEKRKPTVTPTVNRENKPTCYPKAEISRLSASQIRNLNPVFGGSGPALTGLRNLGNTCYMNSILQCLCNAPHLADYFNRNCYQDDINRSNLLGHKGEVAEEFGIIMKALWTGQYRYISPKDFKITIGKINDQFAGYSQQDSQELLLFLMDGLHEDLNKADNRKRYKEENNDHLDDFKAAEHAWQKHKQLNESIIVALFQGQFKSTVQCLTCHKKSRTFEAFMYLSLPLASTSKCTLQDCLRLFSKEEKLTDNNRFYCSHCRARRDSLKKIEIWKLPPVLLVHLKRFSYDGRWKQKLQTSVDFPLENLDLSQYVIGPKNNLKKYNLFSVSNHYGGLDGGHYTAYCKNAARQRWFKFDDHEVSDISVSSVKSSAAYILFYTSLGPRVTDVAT
# UniProt Q13105, sequence (Q13105 whole entry): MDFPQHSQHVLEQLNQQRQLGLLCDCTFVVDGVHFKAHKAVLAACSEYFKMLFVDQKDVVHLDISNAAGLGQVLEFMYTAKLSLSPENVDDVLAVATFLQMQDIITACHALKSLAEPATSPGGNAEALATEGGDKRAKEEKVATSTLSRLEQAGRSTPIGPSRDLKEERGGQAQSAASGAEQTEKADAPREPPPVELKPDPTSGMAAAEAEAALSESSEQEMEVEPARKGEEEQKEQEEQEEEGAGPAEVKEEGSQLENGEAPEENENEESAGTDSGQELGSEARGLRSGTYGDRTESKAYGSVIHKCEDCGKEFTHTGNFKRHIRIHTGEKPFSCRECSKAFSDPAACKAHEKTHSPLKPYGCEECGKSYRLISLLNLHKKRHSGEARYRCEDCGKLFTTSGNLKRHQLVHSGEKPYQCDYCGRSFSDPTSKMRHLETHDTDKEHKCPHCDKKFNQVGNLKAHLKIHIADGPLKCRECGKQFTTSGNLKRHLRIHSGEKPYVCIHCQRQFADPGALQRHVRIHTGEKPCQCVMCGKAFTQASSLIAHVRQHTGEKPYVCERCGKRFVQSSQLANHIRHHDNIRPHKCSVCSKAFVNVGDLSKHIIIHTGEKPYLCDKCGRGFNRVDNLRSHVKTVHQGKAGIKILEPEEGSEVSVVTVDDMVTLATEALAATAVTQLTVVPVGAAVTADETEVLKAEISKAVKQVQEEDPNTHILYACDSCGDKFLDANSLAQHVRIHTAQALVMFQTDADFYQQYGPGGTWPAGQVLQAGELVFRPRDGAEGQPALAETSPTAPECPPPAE
# UniProt P13984, sequence (P13984 whole entry): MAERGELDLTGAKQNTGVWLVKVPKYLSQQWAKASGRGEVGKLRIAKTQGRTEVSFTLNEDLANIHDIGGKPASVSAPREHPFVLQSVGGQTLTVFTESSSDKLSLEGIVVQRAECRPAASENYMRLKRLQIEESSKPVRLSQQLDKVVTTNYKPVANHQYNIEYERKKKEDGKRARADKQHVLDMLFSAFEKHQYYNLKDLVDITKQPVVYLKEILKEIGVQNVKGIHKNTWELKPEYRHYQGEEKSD
# UniProt O95786, sequence (O95786 whole entry): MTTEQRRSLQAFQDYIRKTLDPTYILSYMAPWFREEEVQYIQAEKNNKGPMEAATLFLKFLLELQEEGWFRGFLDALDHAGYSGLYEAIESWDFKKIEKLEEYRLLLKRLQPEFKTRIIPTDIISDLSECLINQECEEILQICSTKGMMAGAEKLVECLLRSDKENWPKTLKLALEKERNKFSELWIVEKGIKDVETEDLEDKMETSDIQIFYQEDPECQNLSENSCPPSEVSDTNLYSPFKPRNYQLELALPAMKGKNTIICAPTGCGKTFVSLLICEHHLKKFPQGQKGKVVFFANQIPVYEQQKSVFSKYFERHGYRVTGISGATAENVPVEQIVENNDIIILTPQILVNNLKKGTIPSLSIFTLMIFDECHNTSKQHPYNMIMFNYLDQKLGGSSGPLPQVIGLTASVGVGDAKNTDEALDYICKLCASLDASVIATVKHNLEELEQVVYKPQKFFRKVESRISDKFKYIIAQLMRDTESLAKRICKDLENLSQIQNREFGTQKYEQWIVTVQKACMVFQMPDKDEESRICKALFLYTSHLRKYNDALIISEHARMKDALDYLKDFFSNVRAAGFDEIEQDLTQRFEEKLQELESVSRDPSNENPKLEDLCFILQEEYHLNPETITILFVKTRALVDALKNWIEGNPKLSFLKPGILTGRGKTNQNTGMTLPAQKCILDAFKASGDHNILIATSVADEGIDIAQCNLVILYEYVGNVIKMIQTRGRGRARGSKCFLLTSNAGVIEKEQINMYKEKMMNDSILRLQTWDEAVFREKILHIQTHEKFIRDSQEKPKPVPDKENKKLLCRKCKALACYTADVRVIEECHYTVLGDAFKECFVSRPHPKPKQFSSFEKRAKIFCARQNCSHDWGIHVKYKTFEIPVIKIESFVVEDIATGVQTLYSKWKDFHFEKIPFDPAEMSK
# UniProt P00167, sequence (P00167 whole entry): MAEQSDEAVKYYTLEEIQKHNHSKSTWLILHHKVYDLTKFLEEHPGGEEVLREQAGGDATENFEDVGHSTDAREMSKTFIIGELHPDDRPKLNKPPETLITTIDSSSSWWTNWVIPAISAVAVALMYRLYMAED
# UniProt Q13243, sequence (Q13243 whole entry): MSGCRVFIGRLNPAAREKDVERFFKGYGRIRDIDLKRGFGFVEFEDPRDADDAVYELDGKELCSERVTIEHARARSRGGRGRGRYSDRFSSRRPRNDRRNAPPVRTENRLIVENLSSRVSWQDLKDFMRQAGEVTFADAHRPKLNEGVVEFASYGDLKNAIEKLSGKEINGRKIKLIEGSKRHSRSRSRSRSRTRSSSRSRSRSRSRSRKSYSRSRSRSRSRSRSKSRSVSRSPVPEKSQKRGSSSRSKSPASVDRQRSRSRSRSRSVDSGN
# UniProt P60228, sequence (P60228 whole entry): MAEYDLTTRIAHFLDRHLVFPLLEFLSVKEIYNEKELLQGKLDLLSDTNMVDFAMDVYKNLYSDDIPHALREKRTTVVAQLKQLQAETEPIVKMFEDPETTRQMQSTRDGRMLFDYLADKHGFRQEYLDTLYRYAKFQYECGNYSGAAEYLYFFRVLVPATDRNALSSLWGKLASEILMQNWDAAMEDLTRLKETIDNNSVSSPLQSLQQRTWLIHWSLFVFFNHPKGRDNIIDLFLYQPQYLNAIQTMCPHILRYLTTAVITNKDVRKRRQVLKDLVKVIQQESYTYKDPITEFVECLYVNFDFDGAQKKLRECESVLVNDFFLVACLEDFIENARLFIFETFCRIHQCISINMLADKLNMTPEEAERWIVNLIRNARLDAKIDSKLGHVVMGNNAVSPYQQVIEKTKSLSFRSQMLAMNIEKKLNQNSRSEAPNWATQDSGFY
# UniProt P07108, sequence (P07108 whole entry): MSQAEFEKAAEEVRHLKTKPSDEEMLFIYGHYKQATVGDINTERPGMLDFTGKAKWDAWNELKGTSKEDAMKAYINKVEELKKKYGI
Target,NP40-soluble protein abundance (concentration: 1mM),NP40-soluble protein abundance (concentration: 2mM),NP40-soluble protein abundance (concentration: 4mM),NP40-soluble protein abundance (concentration: 6mM),NP40-soluble protein abundance (concentration: 8mM),NP40-soluble protein abundance (concentration: 10mM)
UniProt P60228,1.04 ± 0.073,1.04 ± 0.077,1.1 ± 0.11,1.18 ± 0.12,1.24 ± 0.12,1.33 ± 0.2
UniProt P16383|P16383-2,1.05 ± 0.038,1.09 ± 0.044,1.101 ± 0.0092,1.08 ± 0.03,1.07 ± 0.033,1.097 ± 0.0024
HMGN1 (UniProt P05114),1.23 ± 0.1,1.36 ± 0.18,1.28 ± 0.074,1.57 ± 0.15,1.54 ± 0.16,1.89 ± 0.36
DLAT (UniProt P10515),0.959 ± 0.23,0.904 ± 0.2,0.904 ± 0.31,0.877 ± 0.31,0.899 ± 0.27,0.923 ± 0.31
UniProt P42285,1.006 ± 0.0056,0.982 ± 0.062,1.07 ± 0.033,1.1 ± 0.036,1.14 ± 0.068,1.13 ± 0.089
UniProt P62318|P62318-2,1.07 ± 0.086,1.12 ± 0.12,1.19 ± 0.099,1.22 ± 0.017,1.29 ± 0.09,1.32 ± 0.056
PRIM2 (UniProt P49643),0.996 ± 0.022,0.954 ± 0.018,1 ± 0.013,1.02 ± 0.044,1.02 ± 0.027,1.02 ± 0.029
GTF2F2 (UniProt P13984),1 ± 0.011,1.06 ± 0.023,1.04 ± 0.019,1.07 ± 0.018,1.07 ± 0.015,1.103 ± 0.0083
UniProt O95782|O95782-2,0.994 ± 0.03,0.953 ± 0.058,1.07 ± 0.046,1.09 ± 0.044,1.13 ± 0.021,1.13 ± 0.056
FDFT1 (UniProt P37268),0.993 ± 0.038,0.952 ± 0.027,0.991 ± 0.024,1.03 ± 0.1,1.05 ± 0.057,1.01 ± 0.078
CDK6 (UniProt Q00534),0.987 ± 0.029,0.951 ± 0.022,0.959 ± 0.03,0.967 ± 0.012,0.945 ± 0.033,0.91 ± 0.029
UniProt P01112,1.06 ± 0.026,1.04 ± 0.016,1.03 ± 0.021,1 ± 0.062,1.06 ± 0.021,1.01 ± 0.025
UQCRB (UniProt P14927),0.9813 ± 0.003,1.07 ± 0.082,0.954 ± 0.025,0.969 ± 0.018,0.935 ± 0.0015,0.933 ± 0.023
MPP1 (UniProt Q00013),1.01 ± 0.015,0.964 ± 0.035,1.01 ± 0.028,0.978 ± 0.028,1.01 ± 0.048,0.986 ± 0.034
UniProt P61289|P61289-2,0.983 ± 0.064,0.955 ± 0.12,0.808 ± 0.23,0.886 ± 0.17,0.999 ± 0.037,0.968 ± 0.1
UniProt O94804,1.03 ± 0.017,1.04 ± 0.031,1.01 ± 0.027,0.987 ± 0.029,0.96 ± 0.012,0.991 ± 0.048
UniProt P05771|P05771-2,1.05 ± 0.019,1.03 ± 0.016,1.04 ± 0.029,1.04 ± 0.012,1.05 ± 0.017,1.04 ± 0.03
UniProt Q12769|G3V198,1 ± 0.024,0.9518 ± 0.0046,0.9433 ± 0.006,0.9621 ± 0.0016,0.99281 ± 0.00096,0.991 ± 0.019
UniProt P62805,0.903 ± 0.073,0.951 ± 0.018,0.964 ± 0.046,1.12 ± 0.18,1.25 ± 0.16,1.52 ± 0.25
UniProt P52948|P52948-2|P52948-5|P52948-6,1.07 ± 0.047,1.1 ± 0.015,1.13 ± 0.018,1.22 ± 0.056,1.28 ± 0.02,1.417 ± 0.011
PSMD2 (UniProt Q13200),0.891 ± 0.014,0.849 ± 0.068,0.854 ± 0.074,0.858 ± 0.087,0.851 ± 0.086,0.816 ± 0.12
USP4 (UniProt Q13107),1 ± 0.018,0.967 ± 0.044,1 ± 0.046,0.97 ± 0.042,0.975 ± 0.039,0.942 ± 0.038
UniProt P26368|P26368-2,0.986 ± 0.075,1 ± 0.025,1.11 ± 0.069,1.24 ± 0.098,1.41 ± 0.09,1.51 ± 0.12
UniProt P17096|P17096-2,1.01 ± 0.076,1.19 ± 0.19,1.12 ± 0.047,1.29 ± 0.057,1.31 ± 0.088,1.74 ± 0.29
SDHB (UniProt P21912),0.976 ± 0.045,1 ± 0.056,0.987 ± 0.063,1.03 ± 0.079,1.02 ± 0.075,1.04 ± 0.052

Target,NP40-soluble protein abundance (concentration: 1mM),NP40-soluble protein abundance (concentration: 2mM),NP40-soluble protein abundance (concentration: 4mM),NP40-soluble protein abundance (concentration: 6mM),NP40-soluble protein abundance (concentration: 8mM),NP40-soluble protein abundance (concentration: 10mM)
UniProt O95786|O95786-2,0.996 ± 0.051,0.944 ± 0.035,0.978 ± 0.022,0.942 ± 0.017,0.967 ± 0.021,0.933 ± 0.029
UniProt P60866|P60866-2,0.932 ± 0.061,0.906 ± 0.058,0.883 ± 0.13,0.91 ± 0.04,0.889 ± 0.043,0.929 ± 0.13
DBI (UniProt P07108),1.04 ± 0.064,1.06 ± 0.055,0.987 ± 0.015,0.96 ± 0.041,0.928 ± 0.025,0.997 ± 0.1
USP8 (UniProt P40818),1.036 ± 0.0058,1.05 ± 0.033,1.048 ± 0.0058,0.997 ± 0.015,0.996 ± 0.042,1.01 ± 0.033
UniProt O95251|O95251-4,1.11 ± 0.031,1.17 ± 0.06,1.18 ± 0.063,1.2 ± 0.073,1.25 ± 0.077,1.36 ± 0.088
GLRX3 (UniProt O76003),1.04 ± 0.026,1.02 ± 0.011,0.99 ± 0.027,0.9932 ± 0.0036,0.989 ± 0.031,0.976 ± 0.055
HIST1H1B (UniProt P16401),1.052 ± 0.0074,1.18 ± 0.18,1.15 ± 0.11,1.27 ± 0.22,1.32 ± 0.21,1.59 ± 0.19
UniProt Q13243,1.1 ± 0.056,1.2 ± 0.091,1.17 ± 0.07,1.19 ± 0.013,1.208 ± 0.0093,1.36 ± 0.12
PAK1 (UniProt Q13153),0.989 ± 0.035,1.05 ± 0.046,0.989 ± 0.036,0.981 ± 0.013,0.926 ± 0.032,0.975 ± 0.041
UniProt Q02880|Q02880-2,1.56 ± 0.036,1.63 ± 0.041,1.77 ± 0.12,1.88 ± 0.19,1.95 ± 0.18,2.01 ± 0.25
UniProt Q13105|Q13105-2|Q13105-3,1.01 ± 0.06,1.011 ± 0.0042,1.03 ± 0.028,1.04 ± 0.057,1.04 ± 0.051,1.07 ± 0.072
UniProt Q13163|Q13163-2|Q13163-3|Q13163-4,0.968 ± 0.026,1.01 ± 0.041,1.02 ± 0.057,0.958 ± 0.049,0.933 ± 0.019,0.941 ± 0.022
UniProt P52824|H0YA20,0.978 ± 0.0098,0.979 ± 0.023,0.955 ± 0.028,0.99 ± 0.025,0.96 ± 0.039,0.986 ± 0.03
P0DN76|Q01081 (UniProt Q01081+P0DN76),1.04 ± 0.065,1.06 ± 0.083,1.12 ± 0.05,1.29 ± 0.099,1.47 ± 0.18,1.51 ± 0.18
FXR2 (UniProt P51116),1.07 ± 0.022,1.1 ± 0.023,1.2 ± 0.025,1.24 ± 0.076,1.33 ± 0.051,1.39 ± 0.12
THOP1 (UniProt P52888),0.938 ± 0.036,0.884 ± 0.095,0.924 ± 0.021,0.944 ± 0.034,0.942 ± 0.041,0.921 ± 0.028
COX6B1 (UniProt P14854),0.864 ± 0.041,0.926 ± 0.032,0.916 ± 0.063,0.86 ± 0.055,0.821 ± 0.016,0.839 ± 0.019
PCNA (UniProt P12004),1.008 ± 0.0098,0.998 ± 0.012,0.957 ± 0.012,0.973 ± 0.015,0.951 ± 0.018,0.935 ± 0.024
SSR4 (UniProt P51571),0.998 ± 0.014,0.961 ± 0.064,0.988 ± 0.019,0.977 ± 0.027,0.998 ± 0.011,0.981 ± 0.037
UniProt P00167|P00167-2,0.995 ± 0.028,0.984 ± 0.033,0.936 ± 0.036,0.992 ± 0.011,0.948 ± 0.021,0.966 ± 0.012
UniProt P33981|P33981-2,1.04 ± 0.027,1.021 ± 0.0069,1.05 ± 0.033,1.018 ± 0.01,1.02 ± 0.034,1.03 ± 0.036
GRB2 (UniProt P62993),0.985 ± 0.035,0.943 ± 0.046,0.946 ± 0.023,0.972 ± 0.01,0.944 ± 0.037,0.918 ± 0.024
LDHB (UniProt P07195),1.01 ± 0.019,0.92 ± 0.025,0.947 ± 0.02,0.973 ± 0.036,0.969 ± 0.024,0.943 ± 0.013
UniProt O94763,1.05 ± 0.048,1.13 ± 0.06,1.05 ± 0.05,1.02 ± 0.1,0.962 ± 0.063,1.02 ± 0.059
WDHD1 (UniProt O75717),1.01 ± 0.021,0.996 ± 0.012,0.99 ± 0.015,0.963 ± 0.036,0.953 ± 0.016,0.937 ± 0.014
